APOBEC3G inh – blocks human APOBEC3G single-stranded DNA deamination. recombinant A3G, ssDNA deamination FAM/TAMRA fluorescence. inhibition, % at 20 µM. 0.28% of 330,000 active. AID 493012;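 active means inhibition of at least 40% at 20 µM, with no more than 30% in the related APOBEC3A deaminase screen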;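 further: plate controls were DMSO wells with A3G for no effect and wells lacking A3G enzyme for full effect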
PfM18AAP inh – PfM18AAP enzyme inhibition | recombinant PfM18AAP, H-Glu-NHMec fluorogenic cleavage | inhibition, % at 7.35 µM | 1.2% of 290,000 active;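 active means inhibition above the campaign mean inhibition over all tested compounds plus 3 SD, cut at about 28% in these data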;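 further: 0% = plate median of test compound wells and 100% = 2 mM ZnCl2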
CendR NRP1 mod – modulators of CendR peptide binding to human neuropilin-1. O14786. FAM-RPARPAR peptide binding to NRP-1, fluorescence polarization. inhibition, % at 25 µM. 0.85% of 360,000 active;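 active means inhibition or corrected inhibition above about 18%, plus a signal ratio from 0.5 to 1.5, limit read from the data, passing the limit was not always enough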
APOBEC3A inh – human APOBEC3A DNA deaminase inhibition | P31941 | recombinant A3A, FAM/TAMRA ssDNA deamination fluorescence | inhibition, % at 20 µM | 0.41% of 330,000 active | AID 493011;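 active means at least 40% inhibition at 20 µM here, with at most 30% in a related deaminase screen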;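 further: plate controls were A3A with DMSO for no effect and wells lacking A3A enzyme for full effect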
Target sequence (P31941 whole entry, looked up): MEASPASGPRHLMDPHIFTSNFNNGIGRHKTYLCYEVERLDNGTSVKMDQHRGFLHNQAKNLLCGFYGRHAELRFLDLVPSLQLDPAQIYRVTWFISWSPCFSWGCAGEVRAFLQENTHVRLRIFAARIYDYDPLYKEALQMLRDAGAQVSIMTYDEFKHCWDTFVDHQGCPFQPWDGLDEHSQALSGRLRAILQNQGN
Yeast superoxide – lowers age-related superoxide in aged yeast cells; S. cerevisiae aged cells, superoxide DHE fluorescence; active compounds read low; superoxide response (% of plate mean), % at 10 µM; 0.18% of 330,000 active; AID 2690;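 active means superoxide response under a set limit, about three screen SD below normal, cut at about 65% in these data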;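 further: yeast aged for seven days with compound at 30 °C before DHE staining; 100% = average MFI of all compound-treated wells on the plate with controls excluded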
ALR H2O2 inh – human ALR oxidase inhibition via reduced H2O2 | 3.8% of 290,000 active | P55789 | AID 485317 | inhibition, % (concentration not given with the values) | purified ALR, DTT oxidation, H2O2 HRP-luminol luminescence;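 active means mean replicate inhibition above about 79%, with every replicate also reaching it, limit read from the data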
Target sequence (P55789 whole entry, looked up): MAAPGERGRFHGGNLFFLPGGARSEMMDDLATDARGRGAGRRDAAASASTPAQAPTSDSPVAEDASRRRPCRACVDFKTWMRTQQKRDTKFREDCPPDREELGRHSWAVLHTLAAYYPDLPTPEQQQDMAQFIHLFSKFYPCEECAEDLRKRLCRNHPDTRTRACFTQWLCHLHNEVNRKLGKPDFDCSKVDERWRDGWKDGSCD
Numbers without * were called inactive; nt = no result given. Compounds with a hit are over-represented: about 5.2% of the library has one in this group of screens.

SMILES | APOBEC3G inh | PfM18AAP inh | CendR NRP1 mod | APOBEC3A inh | Yeast superoxide | ALR H2O2 inh
COc1ccc(C(Cl)=C(C=O)c2ccc(OC)c(OC)c2)cc1OC | nt | nt | -8 | nt | nt | nt
Cc1cc(C)cc(OCCNC(=O)C(C)N2C(=O)c3ccccc3C2=O)c1 (stereo not drawn) | -4 | -1 | 22* | 2 | 106 | -2
CCN(CC)c1ccc(/C=N/NC(=O)C2CC2)cc1 | 8 | 15 | 17 | 4 | 78 | 100*
CCCn1c(SCC(=O)Nc2nnc(-c3ccccc3)s2)nnc1-c1ccccn1 | -1 | -6 | 27* | -2 | 109 | -4
O=C(NNc1nc(-c2ccc(F)cc2)cs1)c1ccccc1 | -7 | 18 | -9 | 2 | 104 | nt
Cc1cc(=O)c(C(=O)O)nn1-c1ccccc1 | -13 | -1 | -1 | -2 | 80 | -19
Cc1ccc(Cl)cc1NC(=O)C1COc2ccccc2O1 (stereo not drawn) | -6 | 2 | 10 | 1 | 100 | -8
COc1cc2c(cc1OC)CC(=O)N(C)CC2 | -4 | -1 | -4 | 0 | 95 | 7
Cc1ccc(C)c(N2CCN(C(=O)CSc3ccsc3[N+](=O)[O-])CC2)c1 | -2 | 3 | -2 | 4 | 107 | 5
Cc1ccc(S(=O)(=O)Nc2cc(=O)[nH]c(SCc3ccccc3Cl)n2)cc1 | -4 | -4 | 9 | -6 | 98 | 96*
COc1ccc(-c2ccc(CCC(=O)O)n2NC(N)=O)cc1 | 5 | 18 | 4 | 4 | 77 | 31
COc1ccc(N2CCN(CCNC(=O)Nc3ccc([N+](=O)[O-])cc3OC)CC2)cc1 | -5 | 5 | 0 | -1 | 98 | 89*
Cc1cc(C(=O)Nc2ccccc2Cc2ccccc2)no1 | -7 | 6 | 0 | -3 | 100 | -5
O=C(NC(=S)NNC(=O)c1ccccc1O)c1ccccc1 | -7 | 30* | -3 | -4 | 79 | 8
Cc1ccc(-c2cc(-c3ccccc3[N+](=O)[O-])[nH]n2)c(O)c1 | -4 | 15 | 7 | -1 | 104 | 90*
CCC(=O)c1cccc(-c2ccccc2)c1CC | nt | nt | 7 | nt | nt | nt
Cc1[nH]c2ccccc2c1SCC(=O)N1CCC(C)CC1 | -4 | 0 | 5 | 2 | 104 | 16
COc1ccc(CN2CCN(c3ccccc3OC)CC2)c(OC)c1 | 4 | -2 | -9 | -8 | 105 | 0
Cc1ccccc1NC(=O)Cc1nc(COC(=O)/C=C/c2ccccc2)cs1 | -11 | nt | -17 | -1 | 88 | -2
CCCCc1ccc(-c2csc(/C(C#N)=C\c3ccco3)n2)cc1 | -3 | 6 | -5 | -2 | 109 | 84*
COc1ccc(Cc2c(O)nc(SCC(C)C)[nH]c2=O)cc1 | -9 | -6 | -4 | -8 | 103 | 9
CN(C)Cc1c(C(=O)N/N=C/c2ccoc2)nnn1-c1nonc1N | 0 | 5 | -1 | 2 | 112 | 4
CCSc1cnn(-c2ccccc2)c(=O)c1Cl | 7 | nt | 3 | -4 | 97 | 7
CCNc1nc(NCC)n2c(SCC(=O)Nc3ccc(NC(C)=O)cc3)nnc2n1 | 10 | nt | 8 | 10 | 66 | 98*
COc1cccc(N(C(=O)Cn2nnc(-c3ccc(F)cc3)n2)C(C(=O)NCC2CCCO2)c2ccc(Cl)cc2)c1 (stereo not drawn) | -6 | -2 | -14 | -1 | 108 | nt
Cn1ccnc1SCC(=O)Nc1cccc(C(F)(F)F)c1 | 13 | -1 | -1 | 3 | 96 | 100*
O=c1[nH]c2ccccc2nc1Cc1ccc(Cl)cc1 | -4 | 3 | -13 | 0 | 112 | -7
CCC1(C(=O)O)NC(c2cc(OC)ccc2O)C2C(=O)N(Cc3ccccc3)C(=O)C21 (stereo not drawn) | -7 | 0 | 4 | -3 | 88 | 87*
O=C(NC(=S)Nc1ccc(NC(=O)c2cccs2)cc1)c1ccco1 | -2 | -4 | -13 | -3 | 93 | 1
COC(=O)CSc1nc2sc3c(c2c(=O)n1-c1ccccc1)CCN(C)C3 | -4 | 0 | -26 | -3 | 93 | 100*

Bioassay records: PubChem BioAssay, several laboratories
